Potency and outcome data for 10 compounds are collected here from PubChem BioAssay (Tox21).

Assay [1] addresses Retinoic acid receptor RXR-alpha (Homo sapiens) (UniProt P19793). The experiment in a line: qHTS assay to identify small molecule agonists of the RXR signaling pathway (AID 1159527; calls by dose curve; also: nearly all actives have a fitted effect of over 35% in size; also: potency is read from the fitted curve at half-maximal effect). In outline: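 Cells plated at 2,000/well, rested 5 hr at 37 C, pin-dosed with DMSO compound solutions, incubated 16 hr, then loaded with B/G FRET substrate for 2 hr at RT before dual-emission fluorescence reading.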
On the technique in general: In qHTS, concentration-response curves come from the screen itself.

Assay [2] can be described thus: qHTS assay to identify small molecule agonists of the RXR signaling pathway - cell viability counter screen (AID 1159529).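 Also: HEK 293T cells carrying an RXR-alpha UAS beta-lactamase reporter; nearly all actives have a fitted effect of over 50% in size.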 In a few lines: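 Steps: seed RXR-alpha-UAS-bla HEK 293T cells in assay medium containing 2% charcoal-stripped FBS; incubate 5 hr; add compounds in DMSO; incubate 16 hr at 37 C; after the bla read, add CellTiter-Glo and read luminescence at 30 min.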

Assay [3] can be described thus: qHTS assay to identify small molecule antagonists of the retinoic acid receptor (RAR) signaling pathway (AID 1159552; also: nearly all actives have a fitted effect of over 50% in size). In a few lines: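 Retinol at 1 uM final stimulated RARE-luciferase expression in C3RL4 cells exposed to test compounds for 6 hr at 37 C. Reduced luminescence, read 30 min after detection reagent, indicated pathway antagonism.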
Assay [4] can be described thus: qHTS assay to identify small molecule agonists of the retinoic acid receptor (RAR) signaling pathway (AID 1159553). The following applies: C3RL4 RARE luciferase reporter, agonist, 6 h; activation: at 73.3 µM (top of the series). In outline:
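C3RL4 RARE-luciferase cells were seeded at 1,000/well and grown overnight at 37 C, then exposed to compounds for 6 hr at 37 C, 5% CO2. Luciferase reagent was added and luminescence was read after 30 min at room temperature.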

Assay [5] in a line: qHTS assay to identify small molecule antagonists of the estrogen related receptor (ERR) signaling pathway from Tox21 library - cell viability counter screen (AID 1224834). Also: nearly all actives have a fitted effect of over 30% in size. In outline:
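ERR reporter cells, 2,000 per well, rested 6 h, then exposed to compound in DMSO for 17.5 hours at 37 C. Viability read as fluorescence after 30 min with CellTiter-Fluor.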

Assay [6] addresses Luciferin 4-monooxygenase (Photinus pyralis) (UniProt P08659). The experiment in a line: qHTS assay to identify small molecule inhibitors of firefly luciferase (AID 1224835). Also: nearly all actives have a fitted effect of over 25% in size. In outline: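 Quantitative HTS format; KM concentrations of both substrates. Purified P. pyralis FLuc activity quantified from luminescence images.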
Assay [7] is described as follows: qHTS assay to identify small molecule agonists of the constitutive androstane receptor (CAR) signaling pathway - cell viability counter screen (AID 1224836). Also: nearly all actives have a fitted effect of over 45% in size. In outline: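 Cells were seeded and incubated 4 hrs. Compounds were added across 15 concentrations together with PK11195 at 0.75 uM final. Plates were incubated 23 hrs at 37 C. CellTiter-Fluor was added and fluorescence measured.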

Assay [8] can be described thus: qHTS assay to identify small molecule antagonists of the constitutive androstane receptor (CAR) signaling pathway - cell viability counter screen (AID 1224837). Also: nearly all actives have a fitted effect of over 45% in size. Also: potency is read from the fitted curve at half-maximal effect. In a few lines: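 HepG2 cells stably carrying hCAR and CYP2B6-2.2kb reporter, stimulated with 50 nM CITCO and compounds at 15 concentrations for 23 h at 37 C. Viability measured by CellTiter-Fluor fluorescence.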

For assay [9], the target named is Nuclear receptor subfamily 1 group I member 3 (Homo sapiens) (UniProt Q14994). In words: qHTS assay to identify small molecule antagonists of the constitutive androstane receptor (CAR) signaling pathway (AID 1224838). Also: nearly all actives have a fitted effect of over 40% in size. In outline:
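HepG2 cells stably carrying hCAR and a CYP2B6-2.2kb luciferase reporter, seeded 4 hrs before compound (15 concentrations). Stimulated with 50 nM CITCO for 24 hr at 37 C. ONE-Glo luminescence read after 30 min at room temperature.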

Assay [10] shares this target. The experiment in a line: qHTS assay to identify small molecule agonists of the constitutive androstane receptor (CAR) signaling pathway (AID 1224839). Also: nearly all actives have a fitted effect of over 15% in size. In a few lines: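 Cells were plated and incubated 4 hrs, then dosed with compounds at 15 concentrations. PK11195 was added to 0.75 uM final. After 24 hrs at 37 C, luciferase luminescence was measured.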
The nature of assay [11]: qHTS assay to identify small molecule agonists of the hypoxia (HIF-1) signaling pathway - cell viability counter screen (AID 1224844; calls by dose curve; also: nearly all actives have a fitted effect of over 50% in size). In a few lines: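 HRE-bla ME-180 cells, 2,000/well in 0.5% dialyzed FBS medium, treated 17 h at 37C with compounds. Viability read in the same wells as the bla reporter, by CellTiter-Glo luminescence after 30 min at room temperature.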
Assay [12] is described as follows: qHTS assay to identify small molecule agonists of H2AX (AID 1224845; active = well fitted activation curve with a large enough effect in the signal ratio in the repeat runs, not every such curve was filed as active; the % refers to the signal ratio). In outline:
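Wild-type CHO-K1 cells plated overnight, then exposed 3 hr at 37C to compounds at 15 concentrations (0.76% DMSO). Lysed, then HTRF anti-pH2AX(S139)-cryptate/anti-H2AX-d2 detection after 24 hr at room temperature; emissions 665 and 620 nm.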

Assay [13] is described as follows: qHTS assay to identify small molecule agonists of the hypoxia (HIF-1) signaling pathway (AID 1224846; active = well fitted activation curve with a large enough effect in the signal ratio in the repeat runs, not every such curve was filed as active; the % refers to the signal ratio). In outline:
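HRE-bla ME-180 beta-lactamase reporter cells in medium with 0.5% dialyzed FBS, pre-incubated 5 h then exposed to compounds 17 h at 37C, 5% CO2; reporter induction read with CCF4-AM FRET substrate.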

The nature of assay [14]: qHTS assay to identify small molecule antagonists of the retinoid acid receptor (RAR) signaling pathway - cell viability counter screen (AID 1159551). Also: nearly all actives have a fitted effect of over 35% in size. In a few lines:
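C3RL4 RARE-luciferase cells, 1,000/well, incubated overnight, then dosed with compound plus 1 uM retinol (final). After 6 hr at 37 C, viability read by CellTiter-Glo ATP luminescence following 30 min at room temperature.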

Assay [15] concerns the target Thyrotropin receptor (Homo sapiens) (UniProt P16473). The experiment in a line: qHTS assay to identify small molecule agonists of the thyroid stimulating hormone receptor (TSHR) signaling pathway (AID 1224843; calls by dose curve; also: nearly all actives have a fitted effect of over 45% in size). In outline: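 Cell line HEK293 with TSHR; density 800/well. Exposure 30 min RT. Readout HTRF cAMP (cAMP-d2/anti-cAMP-cryptate), 1 h RT before reading.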
Assay [16] in a line: qHTS assay to identify small molecule antagonists of the estrogen related receptor signaling pathway with the pleiotropic PPARgamma coactivator (PGC) from Tox21 10K library - cell viability counter screen (AID 1224840; active = well fitted cell-killing curve with a large enough effect in the repeat runs, not every such curve was filed as active; also: nearly all actives have a fitted effect of over 40% in size). In a few lines: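 PGC/ERR cells (2,000/well) plated 6 h, then compound-treated for 17.5 h at 37 C. Viability measured by CellTiter-Fluor fluorescence after 30 min at 37 C, multiplexed with the pathway assay.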

Assay [17] in a line: qHTS assay to identify small molecule antagonists of the estrogen related receptor signaling pathway with the pleiotropic PPARgamma coactivator (PGC) from Tox21 10K library (AID 1224841; call rule not given here; also: actives are mostly falling curves and most rising ones were filed inactive; nearly all actives have a fitted effect of over 50% in size). In outline:
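PGC/ERR cell line, 2,000 cells/well, pre-incubated 6 hours at 37 C, then exposed to compounds for 18 hours at 37 C; luciferase read with One-Glo luminescence after 30 min at room temperature.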

The nature of assay [18]: qHTS assay to identify small molecule agonists of the estrogen related receptor signaling pathway with the pleiotropic PPARgamma coactivator (PGC) from Tox21 10K library (AID 1224842). Also: nearly all actives have a fitted effect of over 15% in size. In a few lines:
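PGC/ERR reporter cells (NTP line) were seeded 2,000 per well, rested 6 h at 37 C/5% CO2, then pin-dosed with compounds in DMSO for 18 h at 37 C; luciferase read by One-Glo luminescence after 30 min at room temperature.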

Assay [19] in a line: qHTS assay to identify small molecule antagonists of the estrogen related receptor (ERR) signaling pathway from Tox21 library (AID 1224848). Also: nearly all actives have a fitted effect of over 50% in size. Also: potency is read from the fitted curve at half-maximal effect. In outline:
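Screening used an ERR reporter line supplied by NTP, exposed for 18 h at 37 C to library compounds delivered in DMSO. Signal was luciferase luminescence developed with ONE-Glo at room temperature for 30 min.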

Assay [20] is described as follows: qHTS assay to identify small molecule agonists of H2AX - cell viability counter screen (AID 1224847; calls by dose curve; also: top concentration of the series differs between compounds; nearly all actives have a fitted effect of over 30% in size). In outline:
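Cytotoxicity counter screen in wild-type CHO-K1 cells: a 3 hr compound treatment at 37C across 15 concentrations, followed by CellTiter-Glo luminescence to gauge viable cells.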

Records with an inconclusive call do not appear. Values without a mark were called inactive. Active and inactive are the calls of the source. Unless noted, calls follow the shape of the dose curve; as a rule, active = well fitted curve in the direction sought with a large enough effect in the repeat runs; inconclusive = weak or mixed curves; inactive = no such curve, though single readings can be large; an effect the other way counts as inactive or inconclusive.

Luciferin 4-monooxygenase (Photinus pyralis), sequence (P08659 whole entry, looked up): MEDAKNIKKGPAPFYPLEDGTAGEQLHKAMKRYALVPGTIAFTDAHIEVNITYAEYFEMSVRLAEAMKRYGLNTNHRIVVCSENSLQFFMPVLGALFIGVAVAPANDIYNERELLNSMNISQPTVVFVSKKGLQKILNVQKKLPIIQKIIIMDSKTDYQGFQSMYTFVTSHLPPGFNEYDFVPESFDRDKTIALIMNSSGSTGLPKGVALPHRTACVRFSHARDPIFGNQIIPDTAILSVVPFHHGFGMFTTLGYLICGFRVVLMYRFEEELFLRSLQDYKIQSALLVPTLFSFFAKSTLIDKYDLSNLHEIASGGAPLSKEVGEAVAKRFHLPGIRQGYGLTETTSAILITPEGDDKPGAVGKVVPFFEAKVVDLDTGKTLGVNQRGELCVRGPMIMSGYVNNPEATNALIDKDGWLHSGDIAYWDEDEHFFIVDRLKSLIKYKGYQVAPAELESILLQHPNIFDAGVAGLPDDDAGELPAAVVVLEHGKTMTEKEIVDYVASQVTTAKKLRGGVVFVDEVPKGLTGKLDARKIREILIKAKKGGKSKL
Nuclear receptor subfamily 1 group I member 3 (Homo sapiens), sequence (Q14994 whole entry, looked up): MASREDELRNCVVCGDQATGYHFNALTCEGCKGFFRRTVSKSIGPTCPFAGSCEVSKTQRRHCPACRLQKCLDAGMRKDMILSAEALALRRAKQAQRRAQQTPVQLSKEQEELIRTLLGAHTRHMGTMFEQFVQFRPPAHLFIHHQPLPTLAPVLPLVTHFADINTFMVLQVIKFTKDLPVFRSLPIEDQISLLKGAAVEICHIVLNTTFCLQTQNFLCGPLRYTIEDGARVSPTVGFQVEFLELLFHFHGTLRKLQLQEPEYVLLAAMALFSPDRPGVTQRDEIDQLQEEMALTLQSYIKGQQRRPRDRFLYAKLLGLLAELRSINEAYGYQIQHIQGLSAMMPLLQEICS
Thyrotropin receptor (Homo sapiens), sequence (P16473 whole entry, looked up): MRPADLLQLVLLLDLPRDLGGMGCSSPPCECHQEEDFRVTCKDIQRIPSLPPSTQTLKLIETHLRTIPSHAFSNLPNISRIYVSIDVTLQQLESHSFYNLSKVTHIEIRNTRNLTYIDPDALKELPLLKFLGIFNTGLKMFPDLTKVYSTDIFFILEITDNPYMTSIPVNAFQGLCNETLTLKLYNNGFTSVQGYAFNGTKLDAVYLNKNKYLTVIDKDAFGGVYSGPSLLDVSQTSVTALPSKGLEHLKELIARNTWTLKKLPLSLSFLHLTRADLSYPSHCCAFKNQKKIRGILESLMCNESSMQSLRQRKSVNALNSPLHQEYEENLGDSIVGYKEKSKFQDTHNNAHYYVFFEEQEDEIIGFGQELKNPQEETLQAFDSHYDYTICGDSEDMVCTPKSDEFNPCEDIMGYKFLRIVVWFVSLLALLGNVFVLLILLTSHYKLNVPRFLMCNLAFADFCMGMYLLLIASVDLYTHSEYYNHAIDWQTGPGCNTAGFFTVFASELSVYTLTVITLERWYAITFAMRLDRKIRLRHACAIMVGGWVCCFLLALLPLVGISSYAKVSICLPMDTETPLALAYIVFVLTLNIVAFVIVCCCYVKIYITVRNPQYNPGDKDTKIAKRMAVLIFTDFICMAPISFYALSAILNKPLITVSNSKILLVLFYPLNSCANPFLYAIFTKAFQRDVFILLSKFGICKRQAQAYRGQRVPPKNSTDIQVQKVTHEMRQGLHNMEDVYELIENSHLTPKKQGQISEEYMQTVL
Retinoic acid receptor RXR-alpha (Homo sapiens), sequence (P19793 whole entry, looked up): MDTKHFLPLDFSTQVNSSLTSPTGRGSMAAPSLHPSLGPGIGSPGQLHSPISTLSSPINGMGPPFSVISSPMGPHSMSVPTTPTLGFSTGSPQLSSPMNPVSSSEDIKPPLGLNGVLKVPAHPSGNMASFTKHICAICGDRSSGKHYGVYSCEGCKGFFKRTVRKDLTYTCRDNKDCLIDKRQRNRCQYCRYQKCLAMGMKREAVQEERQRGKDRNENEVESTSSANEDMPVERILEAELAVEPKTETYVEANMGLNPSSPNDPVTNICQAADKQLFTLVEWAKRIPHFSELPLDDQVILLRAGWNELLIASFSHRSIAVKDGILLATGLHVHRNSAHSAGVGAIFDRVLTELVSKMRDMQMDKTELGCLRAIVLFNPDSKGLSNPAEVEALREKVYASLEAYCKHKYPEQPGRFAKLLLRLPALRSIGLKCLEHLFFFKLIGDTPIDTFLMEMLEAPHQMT

With `CO[Si](CCCCl)(OC)OC`, the Potency entry in assay [1], in assay [3], in assay [4], in [5], in [6] and in assay [8] was “inactive” throughout. Also, the Potency result in assay [9] and in [10] was “inactive” each time. The outcome in assay [2], in assay [7], in [11], in [12] and in [13] was inactive.
Consider `O=C(O)c1c(Cl)ccc(Cl)c1Cl`, for which the Potency in [1] was 15.5 µM (active). Moreover, the outcome in assay [14], in assay [7], in assay [15], in assay [11], in assay [12] and in assay [13] was inactive. The Potency result in assay [3], in assay [4], in [5], in assay [6], in assay [8] and in assay [9] was “inactive” each time.
With `CCCCCC(=O)OCC`, the Potency entry in [1], in assay [3], in assay [4], in assay [5], in assay [6] and in assay [8] was “inactive” each time. The call in assay [14], in assay [7], in assay [16], in [15], in assay [11] and in assay [12] was inactive. Further, the compound was called inactive in [13].
For the compound `Cc1cccc(NC(=S)N(C)C)c1`, the Potency entry in assay [1], in assay [3], in assay [4], in [5], in assay [6] and in assay [10] was “inactive” in each case. In [17], the Potency entry was “inactive”. For the same compound, the outcome in assay [14], in assay [16], in assay [18], in assay [15], in assay [11] and in [12] was inactive. Besides, the compound was called inactive in assay [13]. Moreover, the Potency in [8] was 61.1 µM (active); in assay [19], 48.6 µM (active).
Regarding `CC(=O)OCCCc1ccccc1`, the Potency result in assay [1], in assay [3], in [4], in assay [6], in [8] and in assay [17] was “inactive” each time. Besides, the Potency result in [20] and in [19] was “inactive” each time. The outcome in [14], in assay [16], in assay [18], in [15], in assay [11] and in assay [12] was inactive. Further, the outcome in assay [13] was inactive.
Regarding `CCc1nccnc1C`, the Potency result in [1], in [3], in assay [4], in assay [5], in assay [8] and in assay [17] was “inactive” throughout. In addition, the Potency entry in assay [20] and in [19] was “inactive” each time. Moreover, the outcome in assay [14], in assay [7], in [16], in assay [18], in assay [15] and in assay [11] was inactive. Also, the result in [12] and in [13] was inactive.
For the compound `N#CCCOCCOCCC#N`, the Potency entry in assay [1], in [3], in assay [4], in assay [5], in assay [6] and in assay [8] was “inactive” throughout. Further, the call in assay [14], in assay [7], in [16], in assay [15], in [11] and in [12] was inactive. Moreover, the outcome in [13] was inactive.
On to `C=C(C)C(=O)OC1CC(C)CC(C)(C)C1` (stereo not given), for which the Potency result in assay [1], in assay [3], in assay [4], in assay [6], in [8] and in assay [20] was “inactive” each time. The outcome in assay [7], in assay [16], in assay [15], in [11], in [12] and in [13] was inactive.
Consider `O=C(O)c1ccc(OCCN2CCCCC2)cc1`, for which the Potency result in assay [1], in [4], in assay [5], in assay [8] and in assay [19] was “inactive” throughout. The outcome in assay [7], in assay [16], in [18], in [15], in assay [11] and in assay [12] was inactive. For the same compound, in assay [13], the outcome was inactive.
As for `CCN1CN(CC)CN(CC)C1`, the Potency result in assay [1], in assay [4], in assay [5], in assay [6] and in [8] was “inactive” throughout. Besides, the outcome in assay [14], in [7], in [16], in assay [15], in [11] and in assay [12] was inactive. Besides, in [13], the call was inactive.
